Screening results (PubChem BioAssay)
The list is not random: actives were taken first. Their share in the collection is about 3%.
NALP1 yeast inh: inhibitors of NALP1 inflammasome in yeast; S. cerevisiae NALP1/ASC/caspase-1 growth, X-gal OD620, 72 h; 280,000 compounds, 0.61% hits; inhibition, % at 10 µM; in the data active means inhibition mostly above about 24%, no sharp cut-off; inactive means mostly below about 32%
CHT block: human CHT choline transport inhibition; Q9GZV3; CHT-expressing cells, membrane potential dye, choline response; active compounds read low; B-score at 10 µM; 310,000 compounds, 0.86% hits; AID 488975;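 active means B-score over 3 SD under the library average, and starting fluorescence ratio not unusually high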;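 further: choline stimulus applied at its EC90 after an EC20 pre-addition; B-score computed on integrated fluorescence ratio after choline addition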
Target sequence (Q9GZV3 whole entry, looked up): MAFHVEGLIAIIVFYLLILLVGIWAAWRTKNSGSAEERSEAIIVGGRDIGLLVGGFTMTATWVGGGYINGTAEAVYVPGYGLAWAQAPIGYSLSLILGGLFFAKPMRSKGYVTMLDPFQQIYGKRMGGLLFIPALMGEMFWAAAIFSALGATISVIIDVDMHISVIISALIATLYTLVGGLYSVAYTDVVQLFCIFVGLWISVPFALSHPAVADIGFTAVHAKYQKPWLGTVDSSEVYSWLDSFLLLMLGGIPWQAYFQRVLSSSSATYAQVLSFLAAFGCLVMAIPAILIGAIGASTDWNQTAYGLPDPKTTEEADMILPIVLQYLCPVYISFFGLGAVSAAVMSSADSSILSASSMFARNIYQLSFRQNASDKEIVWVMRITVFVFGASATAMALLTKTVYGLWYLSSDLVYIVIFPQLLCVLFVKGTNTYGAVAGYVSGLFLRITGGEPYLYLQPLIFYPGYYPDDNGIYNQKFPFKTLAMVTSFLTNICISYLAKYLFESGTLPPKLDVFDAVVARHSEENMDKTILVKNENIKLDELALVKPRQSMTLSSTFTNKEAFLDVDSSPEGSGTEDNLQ
Mot1-301 SUMO: SUMOylation pathway inhibition by Mot1-301 growth rescue; S. cerevisiae Mot1-301 growth rescue, ATP luminescence, 38.5C; percent above DMSO median, 100 means doubled; growth rescue, % at 18.8 µM; 320,000 compounds, 1% hits; AID 2716;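 active means every valid replicate shows activation above 250% relative to neutral control wells; inactive means the rest, any valid replicate at or below 250%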
CHT allo act: allosteric activators of human choline transporter CHT | Q9GZV3 | CHT-expressing cells, membrane potential dye, choline EC20; active compounds read high; LV-AA mutant CHT in HEK293 cells | B-score at 10 µM | 310,000 compounds, 0.49% hits | AID 488977;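 active means initial fluorescence not abnormally high and integrated response B-score, plate-corrected, over 3 SD above library mean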
NLRP3 yeast inh: NALP3 inhibition in yeast; Yeast reconstituted NLRP3/ASC/caspase-1, beta-gal luminescence, 24 h; inhibition, % at 10 µM; 330,000 compounds, 0.39% hits; AID 2825;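 active means inhibition of 50% or more; inactive means inhibition below 50%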
Bfl-1 A1 inh: inhibitors of the anti-apoptotic protein A1, read as caspase activation. AID 2462. 330,000 compounds, 0.066% hits. caspase activation, % (no concentration beside the values). MEF A1-2A-BIM cells, Caspase-Glo 3/7 luminescence, 3 h; percent of clofoctol response, vehicle zero;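 active means over half of replicate activation scores above 10%, or exactly half above 10 with the replicate mean above 10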
Of the large screens only hits and unclear results are named; the others gave an inactive call.

CC(C)(C)OC(=O)NCCc1nnc(S(=O)(=O)Cc2ccc(Cl)cc2Cl)o1	Bfl-1 A1 inh 5.9
O=C(O)CCCn1cc(NC(=O)c2cccc(F)c2)cn1	NALP1 yeast inh 27
O=C(Oc1c(CN2CCOCC2)cc(Cl)c2cccnc12)c1cccs1	none
CCN=C1SC(C(=O)NCCc2ccccc2)CC(=O)N1CC (centres undefined)	none
CN(C)c1cccc(C(=O)NCCCSc2ccccc2)c1	none
C[C@H](CO)N1C[C@H](C)[C@@H](CN(C)C(=O)Nc2ccccc2)Oc2ccc(NC(=O)CCC(F)(F)F)cc2C1=O	none (no result: NALP1 yeast inh, CHT block, CHT allo act)
C[C@H](CO)N1C[C@H](C)[C@@H](CN(C)C(=O)NC2CCCCC2)Oc2c(NC(=O)Nc3ccc(C(F)(F)F)cc3)cccc2C1=O	none (no result: NALP1 yeast inh, CHT block, CHT allo act)
O=C(Nc1ccccc1N1CCN(C(=O)c2ccccc2)CC1)c1cc2ccccc2o1	Mot1-301 SUMO 264
CCOc1ccccc1NC(=O)/C=C/C(N)=O	NALP1 yeast inh 54
Cc1nc(C)c(/C(O)=C\c2nc3ccc([N+](=O)[O-])cc3oc2=O)o1	none (no result: NALP1 yeast inh)
COc1ccc(CCNC(=O)COc2ccc(N(C)S(=O)(=O)c3ccc(Cl)cc3)cc2)cc1	NALP1 yeast inh 26 (no result: CHT block, Mot1-301 SUMO, CHT allo act, NLRP3 yeast inh, Bfl-1 A1 inh)
CCS(=O)(=O)Nc1ccc2c(c1)N(C(C)=O)c1ccccc1CC2	NALP1 yeast inh 28
O=C(COC(=O)C1CCC(=O)N1)Nc1cccc([N+](=O)[O-])c1 (centres undefined)	none (no result: NALP1 yeast inh, CHT block, CHT allo act)
CCN(Cc1nc2ccccc2c(=O)[nH]1)C(=O)c1ccc(C)c(NC(=O)c2ccco2)c1	none (no result: NALP1 yeast inh, CHT block, CHT allo act)
Cc1ccccc1N=C1c2cc([N+](=O)[O-])ccc2-c2ncccc21	CHT allo act 9.7
Cc1cccc(NC(=O)COC(=O)CCc2c[nH]c3ccccc23)c1	none (no result: NALP1 yeast inh, CHT block, CHT allo act)
CCN1CCN(c2nc3c(c(=O)n(C)c(=O)n3C)n2CCSc2ncccn2)CC1	CHT block -7.5
CC(C)(C)c1ccc(CNC(=O)c2ccc3c(c2)NC(=O)CO3)cc1	Mot1-301 SUMO 331
Cc1nn(C)cc1/C=N/NC(=O)c1ccc2c(c1)OCO2	none
COc1ccc(CNC(=O)CN2CCN(C(c3ccccc3)c3ccccc3)CC2)cc1	NALP1 yeast inh 37
CCNCC(=O)N1c2ccccc2CCc2ccc(NC(=O)OCC)cc21	Mot1-301 SUMO 293
O=C(Cc1c(F)cccc1Cl)N1CCN(S(=O)(=O)c2cccc(F)c2)CC1	none (no result: NALP1 yeast inh)
CCOC(=O)c1c(C)[nH]c(C(=O)OCC(=O)c2ccc3c(c2)NC(=O)CO3)c1C	none (no result: NALP1 yeast inh, Mot1-301 SUMO)
CCOc1ccc(NC(=O)c2cc(=O)[nH]c3ccccc23)cc1	none
CCn1c(SCc2nc(-c3ccccc3)no2)nc2ccccc21	none
Cc1cc(C)n2nc(SCC(=O)N3CCCC(C)C3)nc2n1 (centres undefined)	none (no result: NALP1 yeast inh, CHT block, CHT allo act)
COc1ccccc1NS(=O)(=O)c1cc(N)ccc1N1CCOCC1	none (no result: NALP1 yeast inh, CHT block, CHT allo act)
CCCN(CCC)CCNC(=O)c1cc2c(=O)n(C)c3ccccc3c2n1C	Mot1-301 SUMO 323
Cc1cc(NC(=O)/C(C#N)=C/c2ccco2)n(-c2ccccc2)n1	none
Cc1c(NC(=O)[C@@H](NC(=O)c2ccc(Cl)c([N+](=O)[O-])c2)C(C)C)c(=O)n(-c2ccccc2)n1C	none (no result: NALP1 yeast inh, CHT block, CHT allo act)
CC(C)(C)C(=O)NC(=S)Nc1ccccc1F	Mot1-301 SUMO 436
COc1ccccc1CNC(=O)COC(=O)c1ccc(NC(N)=O)cc1	Mot1-301 SUMO 325
CC(C)Cc1nnc(NC(=O)CCC(=O)NC2CC2)s1	NALP1 yeast inh 38
COc1ccc(OC)c(S(=O)(=O)NC(C)c2ccc(-n3ccnc3)cc2)c1 (centres undefined)	Bfl-1 A1 inh 13 (no result: NALP1 yeast inh, CHT block, CHT allo act)
CC1CCCN(C(=O)c2ccc(CNc3c(N4CCCCC4)c(=O)c3=O)cc2)C1 (centres undefined)	none
COc1ccc(CNC(=O)COC(=O)CN2C(=O)NC3(CCCC3)C2=O)cc1	none (no result: NALP1 yeast inh, CHT block, CHT allo act)
N#Cc1ccc(OCC(=O)OCC(=O)Nc2sccc2C(N)=O)cc1	none (no result: NALP1 yeast inh, CHT block, CHT allo act)
Oc1ccc(O)c(/C(=N/Nc2ccccc2)c2ccccc2)c1	NALP1 yeast inh 42
O=C(C[C@@H]1C/C=C\CCCC(=O)OC[C@@H]2CCCN2C1=O)N[C@@H](CO)Cc1ccccc1	none (no result: NALP1 yeast inh, CHT block, CHT allo act)
CN1CCN(Cc2nc3ccccc3c(=O)n2Cc2nc(-c3cccc([N+](=O)[O-])c3)cs2)CC1	NALP1 yeast inh 34 (no result: CHT block, Mot1-301 SUMO, CHT allo act, Bfl-1 A1 inh)
Cc1ccc(S(=O)(=O)N2CCN(C(=O)c3ccccc3)C2C(C)C)cc1 (centres undefined)	Mot1-301 SUMO 279
COc1cccc(OC)c1C(=O)Nc1ccc(S(=O)(=O)Nc2cc(C)nc(C)n2)cc1	CHT block -5.3
CC(C)CN=Cc1c(O)c([N+](=O)[O-])cc2oc3c(c12)CCCC3	NALP1 yeast inh 50
CCN(CCN(C)C)C(=O)Cn1ncc2c1-c1cc(C)ccc1OC2	NALP1 yeast inh 41
O=S(=O)(NC1CCCCC1)c1ccc(-c2csnn2)s1	Mot1-301 SUMO 297
CC(C)Cc1nnc(NC(=O)c2ccc(N3CCCC3=O)cc2)s1	Mot1-301 SUMO 285 (no result: NALP1 yeast inh)
C/C(=N\OC(=O)c1ccc(Br)cc1)c1ccccn1	none
CSc1nsc(SCC(=O)Nc2ccc(F)cc2)n1	none
O=C(/C=C/c1ccc([N+](=O)[O-])cc1)Nc1cccc(C(=O)Nc2ccccc2C(=O)O)c1	NALP1 yeast inh 28 (no result: NLRP3 yeast inh)
Cc1cccc(NC(=O)C2CCCN2C(=O)Oc2ccccc2)c1 (centres undefined)	NALP1 yeast inh 45
Cn1c(-c2nonc2N)nc2ccccc21	NALP1 yeast inh 29
COc1ccc(NC(=O)c2cccn(CC=C(C)C)c2=O)cc1	Mot1-301 SUMO 331
O=C(Nc1cc(-c2nc3ccccc3s2)ccc1Cl)c1ccc2c(c1)OCO2	none
COc1ccc(C=C2C=C(C(C)(C)C)C(=O)C(C(C)(C)C)=C2)cc1OC	Bfl-1 A1 inh 11
COc1ccc(-n2ncc3c(=O)n(CC(=O)N(C(C)C)C(C)C)cnc32)cc1	none
O=S(=O)(/C=C/c1ccccc1)NC1CCCCCCC1	Mot1-301 SUMO 328
Cc1cccc(N(CC(=O)N2CCCCCC2)S(C)(=O)=O)c1C	none
N#CC(C#N)=C1C=CC=CN1/C(=C\c1ccco1)C(=O)c1ccc(Br)cc1	Mot1-301 SUMO 291 (no result: NLRP3 yeast inh)
COc1ccc(CN2CCNC(=O)C2CC(=O)NCCc2c[nH]c3ccccc23)c(OC)c1 (centres undefined)	Mot1-301 SUMO 524
Cc1noc(C)c1S(=O)(=O)N(C)C[C@H]1Oc2ccc(NC(=O)CCC(F)(F)F)cc2C(=O)N([C@H](C)CO)C[C@@H]1C	none (no result: NALP1 yeast inh, CHT block, CHT allo act)
O=C(CN1CCC(C(=O)c2ccc(Cl)cc2)CC1)NC1CCCC1	none
CCCCn1c(N)c(N(CCOC)C(=O)COC(=O)COc2c(C)cccc2C)c(=O)[nH]c1=O	none (no result: NALP1 yeast inh)
O=C(COC(=O)c1cccc(F)c1)Nc1ccc2c(c1)OCCO2	none (no result: NALP1 yeast inh, CHT block, CHT allo act)
O=C(COc1ncnc2ccccc12)NCCC1=CCCCC1	none
O=[N+]([O-])c1ccc(C[n+]2cccc(O)c2)cc1	none (no result: NALP1 yeast inh)
COc1ccc(C(C(=O)NC2CCCCC2)N(C(=O)CCl)c2cccc(Cl)c2)cc1 (centres undefined)	Mot1-301 SUMO 328 (no result: NLRP3 yeast inh)
CC(C)Cc1nnc(NC(=O)CCC(=O)NC2CCCCCCC2)s1	none
